Compound activity as filed in PubChem BioAssay.
Rows were chosen to be rich in hits. Some 2.8% of all compounds tested hit in one or more screens of this group.
KDM5B inhibitor: blocks human KDM5B histone demethylase activity. Q9UGL1. actives 2.6% (n = 220,000). AID 1347165. Potency, µM (highest dose often 57.7 µM), most hits filed as inhibitors. KDM5B demethylase, FDH-coupled NADH fluorescence (FDH is formaldehyde dehydrogenase); note: nearly all actives have a fitted effect of over 70% in size
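Measured: NADH fluorescence change, 30 min, RT. System: KDM5BΔAP 200 nM final, H3K4me3 peptide, α-KG, Fe(II), ascorbate, NAD⁺ plus FDH, pH 7.5 HEPES. Compounds: titrated, 10 min pre-incubation with enzyme.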
IP6K1 inhibitor: inhibitors of human IP6K1. Q92551. IP6K1 kinase, ADP-Glo luminescence, 2 h; active compounds read low. activity change, % (series mostly up to about 58 µM). actives 0.81% (n = 140,000). AID 1645851; in the data active = activity change below about -25%
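ADP-Glo luminescence measures ADP made by human IP6K1 during a 2 h RT reaction with ATP/IP6 (mix at 1.3 mM/130 uM); top library doses 57.5 and 19.1 uM final.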
Large screens that a line does not name were inactive; ! = not active in a repeat.

CCc1nc(SCC(=O)Nc2cccc(OC)c2)c2c3c(sc2n1)COC(C)(C)C3	none (no result: IP6K1 inhibitor)
COCc1nc2nc(-c3ccccc3)c(Nc3ccncc3)cc2n1C	KDM5B inhibitor inconclusive
C=C(C)CC1C(Br)=CCC[N+]1(C)C (stereo not drawn)	none (no result: IP6K1 inhibitor)
Cc1cn2nc(C(=O)Nc3ccc(C(=O)NCCc4cccs4)cc3)cc2c(=O)[nH]1	KDM5B inhibitor 25.1µM
Cn1cccc1CN1CCC2(CC1)CN(c1ncccn1)CC2CO (stereo not drawn)	KDM5B inhibitor 32µM
COCCCNc1nc2c(S(=O)(=O)c3ccc(C)c(C)c3)nnn2c2ccccc12	KDM5B inhibitor 79.4µM
COc1ccc(-c2cnc(Nc3cccnc3)c3c2CCO3)cn1	none
CCc1noc(-c2ccn3c(CNC(=O)c4ccoc4)nnc3c2)n1	KDM5B inhibitor 28.2µM
COc1ccc(C(=O)NC2CCN(c3nccc(Nc4ccc(C)cc4)n3)CC2)cc1	none (no result: KDM5B inhibitor)
O=C(NCc1cccc(Cl)c1)c1cc(-c2cccs2)c2cccn2n1	none (no result: KDM5B inhibitor)
CCCc1noc(-c2ccn3c(CNC(=O)c4cccc(Cl)c4)nnc3c2)n1	KDM5B inhibitor inconclusive
Cn1c(=O)c2c(nc(CN3CCN(c4ccccc4F)CC3)n2Cc2ccccc2)n(C)c1=O	none (no result: IP6K1 inhibitor)
Cc1cc(C)c(S(=O)(=O)NCCO)c(C)c1	none (no result: IP6K1 inhibitor)
CCOC(=O)[C@@H]1[C@@H](O)C(=O)N(Cc2ccccc2)C12CCN(C(=O)/C=C/c1ccccc1)CC2	none (no result: KDM5B inhibitor)
CC(C)N1CCN(Cc2nnc3cc(-c4nc(-c5ccccc5)no4)ccn23)CC1	none
CCc1ccc(C(=O)N2CCN(C(=O)C3(C)CC3(Cl)Cl)CC2)cc1 (stereo not drawn)	none (no result: IP6K1 inhibitor)
COc1cccc(CC2(CO)CCCN(c3ccc(-c4nccn4C)nn3)C2)c1 (stereo not drawn)	KDM5B inhibitor 20µM
O=C(O)c1cc2cn(C3CCCC3)cc2s1	KDM5B inhibitor 16µM
CCN(CC)c1cc(CCC(=O)NCCN(C)C2CCCCC2)ccn1	KDM5B inhibitor 28µM
O=C(Nc1cccn2nc(C3CCC3)nc12)c1ccc(F)cc1Cl	none
COc1ccc(CN2Cc3cc(NC(=O)c4ccc(Cl)cc4)ccc3OC(C)C2=O)c(OC)c1 (stereo not drawn)	KDM5B inhibitor 25µM
CCN(Cc1nccn1C)C(=O)c1ccc(N2CCSCC2)nc1	KDM5B inhibitor inconclusive
O=C(CCn1cnc2sc3c(c2c1=O)CCCC3)NCc1cccc(CN2CCCCCC2)c1	none (no result: IP6K1 inhibitor)
CCc1nc(NC2CCCC2)ncc1C(=O)O	KDM5B inhibitor inconclusive
CCOC(=O)C1CCCN(C(=O)c2cc(-c3cc(Cl)cc(Cl)c3)c3nncn3n2)C1 (stereo not drawn)	none (no result: KDM5B inhibitor)
O=C(c1ccc(F)c(C(F)(F)F)c1)N1CC2CCC1C2 (stereo not drawn)	none (no result: IP6K1 inhibitor)
Cc1ccc(C(=O)N(Cc2ccc(N(C)C)cc2)CC2CCCO2)cc1 (stereo not drawn)	KDM5B inhibitor inconclusive
Cn1c(=O)c2c(nc(N3CCN(C(=O)Cc4ccccc4)CC3)n2Cc2ccccc2)n(C)c1=O	none (no result: IP6K1 inhibitor)
CCN(Cc1ccc(C)o1)C(=O)c1ccc2nc(-c3ccc(F)cc3)cn2c1	KDM5B inhibitor 28µM
Cc1nc(CC(=O)NCc2ccccn2)cs1	none (no result: IP6K1 inhibitor)
CN(Cc1ccc(OC(F)(F)F)cc1)C(=O)C1(c2ccc(Cl)cc2)CCOCC1	KDM5B inhibitor inconclusive
CC(Sc1nc2ccccc2s1)C(=O)NC1(C#N)CCCCC1 (stereo not drawn)	none (no result: IP6K1 inhibitor)
Cc1ccc(C(=O)NC2CCN(Cc3cccc(-c4ccc(F)c(F)c4)c3)CC2)cc1	none (no result: KDM5B inhibitor)
c1ccc(-c2nc3ccncc3[nH]2)nc1	KDM5B inhibitor 126µM!
Cc1ccc2c(C(=O)NCCc3cccs3)cc(NC(=O)C3CCC3)cc2n1	KDM5B inhibitor inconclusive
c1ccc(-c2cnc(Nc3ccncc3)c3c2CCO3)cc1	KDM5B inhibitor inconclusive
O=C(NC1CC1)c1cn2cc(-c3ccc(C(F)(F)F)cc3)sc2n1	none (no result: KDM5B inhibitor)
CCN1C(C(=O)c2ccccc2)=C(OC(=O)COc2ccc(C)cc2)c2ccccc2S1(=O)=O	KDM5B inhibitor inconclusive
O=C(c1cccs1)N1CC[C@@H]2COCCN(Cc3cccnc3)[C@@H]2C1	none
COc1cc2c(cc1CN1CCN(c3ccc(C#N)cc3)C(=O)C1)CCC2	KDM5B inhibitor 32µM
COC[C@@H]1CCCN1Cc1cc2ccc(C)cc2nc1-c1ccc(OC)cc1	KDM5B inhibitor 22.4µM
CC(=O)c1c(C)nc(C2CC2)nc1SCC(=O)NC1CC1	none (no result: IP6K1 inhibitor)
COc1ccc(C(=O)Nc2nc3c(s2)C[C@@H]2[C@](C)(CO)[C@H](O)CC[C@@]2(C)[C@@H]3CC(=O)N(C)Cc2ccccc2)cc1	KDM5B inhibitor inconclusive
NC(=O)C1CCN(Cc2nnc3cc(-c4nc(-c5ccccc5)no4)ccn23)CC1	KDM5B inhibitor 6.3µM
CCN(Cc1ccco1)C(=O)c1cc2cc(Br)ccc2[nH]1	none (no result: IP6K1 inhibitor)
CCOc1ccccc1CN1CCN(c2nccc(OC)n2)CC1CCO (stereo not drawn)	KDM5B inhibitor inconclusive
Cc1ccc(C(=O)NCc2nnc3cc(-c4nc(C5CC5)no4)ccn23)cc1F	KDM5B inhibitor inconclusive
O=C(NCc1nc(-c2cccc(F)c2)c(-c2ccccn2)[nH]1)N1CCCC1	KDM5B inhibitor 22µM
COc1ccc(NC(=O)C2(C)CN(C)Cc3ccc(NCc4ccccc4)nc32)cn1 (stereo not drawn)	KDM5B inhibitor 32µM
O=C(Cc1ccccc1F)N1CCCN(c2cc(-c3ccc(Cl)cc3)[nH]n2)CC1	KDM5B inhibitor 10µM
O=C(NCc1ccc(Cl)cc1)NCC1(c2ccccc2)CC1	none (no result: IP6K1 inhibitor)
Cc1ccc(Nc2ccnc(N3CCC(C(=O)NC(C)C)CC3)n2)cc1	none (no result: KDM5B inhibitor)
CCCCc1nn(CC(=O)NC[C@H]2CCc3ccccc3O2)c(=O)n1CC	none
O=C(CCc1c[nH]c2ccccc12)N1CCC[C@H]1c1nc(-c2ccc(F)cc2)n[nH]1	none (no result: KDM5B inhibitor)
O=C(NCc1coc(-c2cccs2)n1)c1cccc(Cl)c1Cl	none (no result: IP6K1 inhibitor)
CCCCn1c(=O)[nH]c(=O)c2c1nc(CCC(=O)NC1CCCCCC1)n2CC(C)C	none (no result: IP6K1 inhibitor)
CS(=O)(=O)N1C[C@H]2CCN(C(=O)c3cccc4[nH]ccc34)C[C@H]21	KDM5B inhibitor 18µM
O=C(NC1CC1)c1cccn2nccc12	KDM5B inhibitor 35µM
Cc1cc(C)c(NC(=O)c2oc3c(c2C)-c2[nH]ncc2CC3)c(C)c1	none
CCN(CC)C(=O)c1cc2c(s1)CCC(C(=O)N1CCN(c3ccccc3)CC1)C2 (stereo not drawn)	none
CCc1nc2nccc(-c3ccsc3)n2n1	KDM5B inhibitor 25.1µM
